An excerpt weighted towards active compounds, which were near 2.4% of everything screened.
Pol eta inh-1 – blocks human DNA polymerase eta activity. Q9Y253. recombinant Pol eta, fluorescent DNA replication assay. Potency, µM (top dose mostly 114 µM), without a hit: top-dose activity change, negative = inhibition, hits mostly inhibitors. 390,000 tested, 1.2% active. AID 588591; also: potency is read from the fitted curve at half-maximal effect; % is scaled to controls: 0 for no effect and ±100 for the full control effect
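Pol eta at 10 nM preincubated with compounds 15 min at room temperature; reaction started with fluorescent substrate (50 nM final) and read kinetically at 0 and 10 min.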
FEN1 inhibitor – human FEN1 inhibition; P39748; Recombinant FEN1 flap cleavage, fluorescence, 15 min; Potency, µM (doses to about 114 µM), for inactives: top-dose activity change, negative = inhibition, usual class: inhibitors; 390,000 tested, 0.35% active; also: potency is read from the fitted curve at half-maximal effect; % is scaled to controls: 0 for no effect and ±100 for the full control effect; nearly all actives have a fitted effect of over 65% in size
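Compounds are tested as a concentration series against 10 nM FEN1; after a 15 min room-temperature preincubation, 50 nM substrate starts cleavage, with plate reads at 0 and 15 min. Normalized responses are fitted by a Hill equation.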
Pol iota inh – inhibitors of human DNA polymerase iota; Q9UNA4; Pol iota fluorescent replication assay, 10 min; Potency, µM (doses to about 115 µM), for the others: top-dose activity, negative = inhibition, usual class: inhibitors; 390,000 tested, 1% active; AID 588590; also: potency is read from the fitted curve at half-maximal effect
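Pol iota at 10 nM preincubated 15 min with compounds at room temperature; reaction started with fluorescent substrate, 50 nM final. Fluorescence read kinetically at 0 and 10 min; buffer-only wells as negative control.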
Pol beta inh – DNA polymerase beta (human) inhibition; P06746; Pol beta primer extension/strand displacement, fluorescence kinetic; Potency, µM (highest dose often 114 µM), for the others: top-dose activity change, negative = inhibition, most hits filed as inhibitors; 340,000 tested, 1.3% active; AID 485314; also: potency is read from the fitted curve at half-maximal effect; % is scaled to controls: 0 for no effect and ±100 for the full control effect
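Pol beta (10 nM) and compounds were preincubated 15 min at room temperature, then 50 nM substrate (final) started primer extension/strand displacement. Reads were taken at 0 and 10 min; concentration-response data were fitted to a four-parameter Hill equation.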
PGK inhibitor – blocks T. brucei phosphoglycerate kinase; P07378; PGK/GAPDH coupled, Kinase-Glo luminescence, 60 min; Potency, µM (titrated, usually from 57.5 µM), inactives show top-dose activity change, negative = inhibition, usual class: inhibitors; 380,000 tested, 0.043% active; also: potency is read from the fitted curve at half-maximal effect; % is scaled to controls: 0 for no effect and ±100 for the full control effect; nearly all actives have a fitted effect of over 60% in size
Target sequence (P07378 whole entry, looked up): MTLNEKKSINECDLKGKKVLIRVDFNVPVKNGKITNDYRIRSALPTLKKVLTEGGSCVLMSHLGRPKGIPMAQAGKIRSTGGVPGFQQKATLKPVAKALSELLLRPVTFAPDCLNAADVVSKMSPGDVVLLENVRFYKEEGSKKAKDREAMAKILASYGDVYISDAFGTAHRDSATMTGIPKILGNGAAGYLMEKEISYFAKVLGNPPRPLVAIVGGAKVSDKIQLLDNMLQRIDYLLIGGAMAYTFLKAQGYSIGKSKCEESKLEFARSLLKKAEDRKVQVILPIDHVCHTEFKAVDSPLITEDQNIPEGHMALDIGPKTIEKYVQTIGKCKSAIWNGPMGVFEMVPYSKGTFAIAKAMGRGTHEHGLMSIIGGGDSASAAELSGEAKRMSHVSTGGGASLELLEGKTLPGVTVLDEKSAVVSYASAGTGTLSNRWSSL
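Luminescent ATP detection (Kinase-Glo Plus) follows a 60-minute room-temperature incubation, with wells lacking PGK as controls. Buffer: 100 mM TEA (pH 7.6), 5 mM MgCl2, 0.01% Tween-20. Coupling enzyme GAPDH (100 nM final) supplies unstable 1,3-BPG in-well.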
Pol kappa inh-1 – inhibitors of human DNA polymerase kappa. Q9UBT6. purified Pol kappa, fluorescent DNA synthesis assay, 10 min. Potency, µM (highest dose often 107 µM), without a hit: at the highest dose activity, negative = inhibition, usual class: inhibitors. 400,000 tested, 0.53% active; also: potency is read from the fitted curve at half-maximal effect; % is scaled to controls: 0 for no effect and ±100 for the full control effect
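Activity was followed as the change in fluorescence between reads at 0 and 10 min after starting the reaction with 50 nM substrate. Beforehand, 10 nM polymerase had been preincubated with compound for 15 min at room temperature.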
PGK validate – validation of Trypanosoma brucei phosphoglycerate kinase inhibitors; shares compounds with Pol kappa inh-1; TbPGK coupled GAPDH assay, Kinase-Glo luminescence; Potency, µM (highest dose often 57.5 µM), for inactives: top-dose activity change, negative = inhibition, usual class: inhibitors; 500 tested, 79% active; AID 686980; also: potency is read from the fitted curve at half-maximal effect; % is scaled to controls: 0 for no effect and ±100 for the full control effect; nearly all actives have a fitted effect of over 65% in size
Pol iota confirm – Confirm cherry-picked inhibitors of human polymerase iota; shares compounds with Pol kappa inh-1; Pol iota primer extension, TAMRA/BHQ fluorescence; Potency, µM, hits mostly inhibitors; 1,500 tested, 77% active; AID 720496; also: potency is read from the fitted curve at half-maximal effect
GALK inh confirm – confirmation of human galactokinase (GALK) inhibitors | shares compounds with Pol eta inh-1 | purified GALK, Kinase-Glo ATP depletion luminescence | Potency, µM (doses to about 115 µM), inactives show at the highest dose activity, negative = inhibition, most hits filed as inhibitors | 150 tested, 70% active
GALK redox cs – counter-screen for GALK inhibitors: redox cycling H2O2 generation; shares compounds with Pol eta inh-1; Phenol red-HRP H2O2 redox cycling, absorbance 600 nm; Potency, µM (titrated, usually from 115 µM), without a hit: at the top dose activity change, negative = H2O2 signal, hits mostly inhibitors; 150 tested, 40% active; AID 2035
HEK293 viability – counter-screen for GALK inhibitors: HEK293 cell cytotoxicity. shares compounds with Pol eta inh-1. HEK-293 viability, ATP luminescence (CellTiter-Glo), 24/48 h. Potency, µM (series often up to 46.1 µM), for the others: at the top dose activity change, negative = cytotoxicity, most hits filed as inhibitors. 170 tested, 10% active. AID 2547; also: potency is read from the fitted curve at half-maximal effect; % is scaled to controls: 0 for no effect and ±100 for the full control effect
Pol kappa inh-2 – Pol kappa (human) inhibition, cherry-pick confirmation | shares compounds with Pol eta inh-1 | purified Pol-kappa, fluorescent strand-displacement substrate | Potency, µM, actives largely listed as inhibitors | 920 tested, 76% active; also: potency is read from the fitted curve at half-maximal effect
Pol eta inh-2 – Pol eta (human) inhibition, cherry-pick confirmation; shares compounds with Pol eta inh-1; Pol eta primer extension, TAMRA/BHQ fluorescence, 10 min; Potency, µM, most hits filed as inhibitors; 2,600 tested, 64% active; AID 720502; also: potency is read from the fitted curve at half-maximal effect
Numbers without * were called inactive; i = inactive; ? = inconclusive; nt = no result given; [ ] = dose if it differs, or a comment. Calls follow the shape of the dose curve; as a rule, active = well fitted curve in the direction sought with a large enough effect; inconclusive = small, poorly fitted or top-dose-only effect, or another doubt; inactive = no such curve, though single readings can be large; an effect the other way counts as inactive or inconclusive.

SMILES	Pol eta inh-1	FEN1 inhibitor	Pol iota inh	Pol beta inh	PGK inhibitor	Pol kappa inh-1	Pol iota confirm	Pol eta inh-2	others
O=c1[nH]cnc2n[nH]nc12	nt	5.0%	8.2%	nt	nt	-12.2%	nt	nt
COc1ccc(C(=O)N/N=C/c2ccc(OC)c(COc3c(F)c(F)cc(F)c3F)c2)cc1	?	-24.6%	44.7µM*	50.1µM*	-6.8%	-15.6%	?	nt	Pol kappa inh-2=?
COc1ccc([C@]23Cc4ccccc4C(O2)c2c(cc(-c4ccccc4)oc2=O)O3)cc1	nt	nt	nt	0.3%[22.9 µM]	nt	nt	nt	nt
Cc1cc(=O)[nH]c(SCC(=O)NCc2ccco2)n1	3.16µM*	-11.6%	8.91µM*	12.6µM*	-21.5%	35.5µM*	29.9*	19*
CC(=O)Nc1ccc(OCc2cccc(-c3nc4ccccc4c(=O)n3Cc3ccco3)c2)cc1	nt	nt	nt	nt	nt	nt	nt	?
Cc1ccc(CN2CCN(C3CCN(S(=O)(=O)N(C)C)CC3)C(=O)C2=O)cc1	-18.9%	19.1%	26.0%	1.5%	-9.1%	-3.9%	nt	nt
O=C(N/C=C/c1ccco1)OCc1ccccc1	?	7.2%	?	?	-1.7%	-43.1%	nt	?
N#Cc1ccc(OCC(=O)Nc2cccc(S(=O)(=O)NC3=NCCCCC3)c2)cc1	?	3.9%	79.4µM*	nt	-10.4%	-35.0%	67*	?
O=C(CCSCCC(=O)NCc1ccco1)NCc1ccco1	11.2µM*	7.0%	-69.1%	22.4µM*	-17.3%	?	33.6*	26.9*
O=C(COC(=O)c1ccc(F)cc1Cl)NCc1ccco1	39.8µM*	4.5%	22.4µM*	nt	-19.9%	?	59.7*	?
Clc1cccc(CSc2nnc(-c3cccnc3)n2Cc2ccco2)c1	-4.9%	-1.3%	9.7%	-0.6%	-3.9%	-18.6%	nt	nt
N#Cc1c(-c2ccccc2)nc(SCC(=O)N2c3ccccc3Sc3ccccc32)[nH]c1=O	39.8µM*	89.1µM*	?	25.1µM*	-15.7%	-13.9%	84.4*	?	GALK inh confirm=29.8µM*;GALK redox cs=-4.0%;HEK293 viability=1.1%
Cc1cc(NC(=O)CSc2ccc(-c3nc4cc(C)c(C)cc4[nH]3)cn2)no1	-16.4%	6.5%	22.7%	-0.4%	?	8.3%	nt	nt	PGK validate=4.9%
CCc1nnc(NS(=O)(=O)c2ccc(N/C=C\C(=O)c3ccc4ccccc4c3)cc2)s1	50.1µM*	?	?	?	-10.6%	-27.3%	?	75.7*
O=C(COC(=O)C1CC2C=CC1C2)NCc1ccco1 (stereo unspecified)	8.91µM*	-23.8%	14.1µM*	15.8µM*	31.6µM*	39.8µM*	42.3*	47.8*
Cc1nc2c(c(=O)n1CCC1=CCCCC1)c1nc3ccccc3nc1n2/N=C/c1ccco1	?	-31.7%	?	10µM*	-10.2%	?	67*	75.7*
Cc1cc(C)c(NC(=O)Cn2c(=O)n(Cc3ccc(C(=O)NCc4ccco4)cc3)c(=O)c3sccc32)c(C)c1	?	-21.6%	?	1.12µM*	-8.5%	?	47.4*	67.5*
COc1ccc(/C=C2\SC(=S)N(CCC(=O)Nc3ccc(O)cc3)C2=O)cc1	-6.9%	-0.9%	92.3%	1.9%	i	-4.7%	nt	nt
Cc1cccc(NC(=O)C(=O)NNC(=O)c2ccc(C(C)(C)C)cc2)c1	-24.3%	8.9%	53.3%	-26.6%	4.4%	-10.1%	nt	nt
COc1ccc2[nH]c3c(=O)n(Cc4ccc(C(=O)NCC5CCCO5)cc4)c(=S)[nH]c3c2c1 (stereo unspecified)	17.8µM*	-31.1%	?	89.1µM*	-11.9%	-32.3%	?	75.7*
CC1OC(OCC2OC(Oc3c(-c4ccc(O)cc4)oc4cc(O)cc(O)c4c3=O)C(O)C(O)C2O)C(O)C(O)C1O (stereo unspecified)	10µM*	?	?	?	?	28.2µM*	42.3*	60.1*	PGK validate=5.17µM*
O=C(O)c1cccc(S(=O)(=O)N2CCC(n3nnc4cc(C(F)(F)F)ccc43)CC2)c1	2.6%	-19.4%	60.8%	45.8%	9.6%	-13.9%	nt	nt	GALK inh confirm=?;GALK redox cs=-24.6%;HEK293 viability=2.2%
COc1cccc(N2CCN(C(=O)NC3CCCCC3)CC2)c1	-2.9%	-9.5%	18.5%	0.1%	1.2%	-5.1%	nt	nt
C=CCOC(=O)c1cc(-c2ccc(/C=C3\C(=O)NC(=O)C(C#N)=C3C)o2)ccc1Cl	3.55µM*	79.4µM*	?	12.6µM*	?	28.2µM*	67*	30.1*
O=C(O)c1ccccc1NS(=O)(=O)c1ccc(NNC(=S)Nc2ccc(OC(F)F)cc2)c([N+](=O)[O-])c1	25.1µM*	?	?	89.1µM*	-23.3%	?	75.2*	75.7*
